Active and inactive are the calls of the source.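 The calls were made as follows, unless noted: active = NADPH fluorescence slope more negative than the mean of all samples by about 3 SD, 99.7% confidence; inactive = the rest.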
Assays:
[1] = inhibitors of E-selectin induction by TNFa, primary screen, imaging, HUVEC, immunofluorescence, MLSMR starter and 10KST1 sets (AID 487;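 active = visually confirmed hit in the image check and inhibition above 20%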;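 as to inhibition: signal is fraction of cell area covered by stained E-selectin grains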;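 as to nuclei count: 100% = median nuclei count of all wells on the same plate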); conditions: HUVEC TNFalpha-induced E-selectin immunofluorescence imaging, at 2 µM; inhibition: stronger effect = higher value; nuclei count: measured here: cell number, toxicity
[2] = DUSP6 inhibitors restoring Erk phosphorylation by chemical complementation, primary imaging in DUSP6-transfected HeLa (AID 609;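 active = compounds giving at least 50% inhibition in the cell-based MKP-3 phosphatase rescue imaging test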;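 as to inhibition: phospho-Erk level distribution per well compared with pooled transfected vehicle control wells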); conditions: HeLa MKP-3 transfected, phospho-Erk imaging KS statistic, at 10 µM, cells stimulated with TPA for 15 min
[3] = target: Dual specificity protein phosphatase 6 (Homo sapiens) (UniProt Q16828); test: as above; conditions: HeLa MKP-3 transfected, phospho-Erk imaging KS statistic; at 10 µM; stronger effect = higher value; cells stimulated with TPA for 15 min
Dual specificity protein phosphatase 6 (Homo sapiens), sequence (Q16828 whole entry, looked up): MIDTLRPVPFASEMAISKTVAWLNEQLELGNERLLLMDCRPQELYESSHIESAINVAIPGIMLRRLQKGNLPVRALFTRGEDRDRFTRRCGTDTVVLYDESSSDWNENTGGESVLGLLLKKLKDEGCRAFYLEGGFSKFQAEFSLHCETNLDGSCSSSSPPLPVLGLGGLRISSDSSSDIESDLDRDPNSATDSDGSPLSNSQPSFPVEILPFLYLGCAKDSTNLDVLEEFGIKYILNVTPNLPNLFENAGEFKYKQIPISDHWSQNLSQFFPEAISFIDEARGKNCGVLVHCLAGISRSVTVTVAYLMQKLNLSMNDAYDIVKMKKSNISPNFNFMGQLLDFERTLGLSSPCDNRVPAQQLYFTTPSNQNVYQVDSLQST

[4] = target: Voltage-gated potassium channel subunit beta-2 (Rattus norvegicus) (UniProt P62483); test: KvBeta enzyme negative modulators, primary screen, biochemical, NADPH fluorescence (AID 622;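 active = fluorescence slope higher than the sample average by over 3 SD, cut at about -0.22 in these data, passing the limit was not always enough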;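 also: slope of raw intensity against log time taken from 70 to 1610 s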); conditions: recombinant KvBeta, 4-cyanobenzaldehyde reduction, at 10 µM, stronger effect = higher value
Voltage-gated potassium channel subunit beta-2 (Rattus norvegicus), sequence (P62483 whole entry, looked up): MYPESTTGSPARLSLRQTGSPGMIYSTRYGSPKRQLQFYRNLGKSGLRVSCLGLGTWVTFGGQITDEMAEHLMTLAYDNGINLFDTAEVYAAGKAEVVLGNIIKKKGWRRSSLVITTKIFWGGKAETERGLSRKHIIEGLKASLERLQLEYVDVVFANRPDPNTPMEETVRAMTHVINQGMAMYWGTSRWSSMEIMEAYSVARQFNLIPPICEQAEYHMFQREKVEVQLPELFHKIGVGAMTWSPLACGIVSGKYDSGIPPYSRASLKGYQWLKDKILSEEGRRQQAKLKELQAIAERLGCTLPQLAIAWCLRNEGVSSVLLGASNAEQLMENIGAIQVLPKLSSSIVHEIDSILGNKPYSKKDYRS

[5] = target: Voltage-gated potassium channel subunit beta-2 (Rattus norvegicus) (UniProt P62483); test: KvBeta positive modulators, primary screen, biochemical, NADPH fluorescence (AID 623); conditions: Recombinant KvBeta, NADPH fluorescence decrease slope, 10 min; at 10 µM; stronger effect = lower value;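 also: fluorescence intensity change per second fitted from 20 to 320 s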
[6] = inhibitors of Sendai virus-induced IRF3 signaling, primary screen, TLR/RLR signaling modifier project, cell-based, Sendai virus stimulus, luciferase, 10K MLSCN set (AID 602276;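 active = inhibition at or above 50% at 10 µM; inactive = inhibition below 50%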;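 also: firefly luciferase from ISG56 promoter only with Renilla not read in this screen; 0% = Sendai virus plus DMSO and 100% = medium plus DMSO without virus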); conditions: HEK293 RL24 IRF3 luciferase reporter, at 10 µM, stronger effect = higher value
[7] = inhibitors of poly I:C-induced TLR3 signaling, primary screen, cell-based, poly I:C stimulus, luciferase, 10K MLSCN set (AID 602277;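 active = inhibition of the reporter signal at or above 50%; inactive = inhibition below 50%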); conditions: HEK293-TLR3 RL24 IRF3 luciferase reporter, at 10 µM, stronger effect = higher value
[8] = target: Alpha-2C adrenergic receptor (Homo sapiens) (UniProt P18825); test: modulators of alpha2C/GIRK thallium flux, primary screen, cell-based, HEK293 alpha2C/GIRK1/2 (AID 624;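 active = fluorescence slope after compound addition differing from the mean of all screened samples at 99.7% confidence, in either direction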;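 also: slope of fluorescence ratio to pre-addition baseline per second over 15 to 24 s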); conditions: thallium flux BTC fluorescence, at 10 µM, actives lie on both sides
Alpha-2C adrenergic receptor (Homo sapiens), sequence (P18825 whole entry, looked up): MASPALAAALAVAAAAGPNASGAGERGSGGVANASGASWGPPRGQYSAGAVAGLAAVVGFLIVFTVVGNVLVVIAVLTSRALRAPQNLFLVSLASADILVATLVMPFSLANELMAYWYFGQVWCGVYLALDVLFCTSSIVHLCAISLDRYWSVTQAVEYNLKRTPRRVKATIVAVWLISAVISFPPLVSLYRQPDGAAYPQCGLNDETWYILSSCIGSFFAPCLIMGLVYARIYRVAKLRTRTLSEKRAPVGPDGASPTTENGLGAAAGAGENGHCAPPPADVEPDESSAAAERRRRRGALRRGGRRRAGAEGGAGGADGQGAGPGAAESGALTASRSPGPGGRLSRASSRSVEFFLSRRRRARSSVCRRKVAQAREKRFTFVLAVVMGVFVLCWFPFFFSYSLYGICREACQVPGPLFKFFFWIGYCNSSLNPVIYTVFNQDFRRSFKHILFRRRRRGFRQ

[9] = inhibitors of larval lipid processing in zebrafish, primary screen, whole organism, PED6 fluorescence, gall bladder and intestine (AID 686;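 active = a full or partial loss of lipid-probe fluorescence in the fish gall bladder, intestine or both, judged by eye; inactive = no fluorescence loss, or compound toxic to the fish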;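 also: larvae 5 to 7 days old with five fish per well; signal comes from phospholipase A2 cleavage of quenched PED6 carried via bile; overnight exposure to compound and PED6 before scoring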); conditions: Zebrafish larvae PED6 lipid processing, fluorescence scoring; screened at 20 µM (by protocol)
[10] = target: Muscarinic acetylcholine receptor M4 (Homo sapiens) (UniProt P08173); test: compounds altering M4/GIRK thallium flux, either direction, primary screen, M4 allosteric agonist project, cell-based, HEK293 M4/GIRK, BTC-AM (AID 625;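 active = fluorescence slope after compound addition differing from the mean of all tested samples at 99.7% confidence, mostly higher but some lower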;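 also: thallium influx through GIRK channels coupled to M4 in HEK293 cells with BTC-AM dye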); conditions: at 10 µM, actives lie on both sides
Muscarinic acetylcholine receptor M4 (Homo sapiens), sequence (P08173 whole entry, looked up): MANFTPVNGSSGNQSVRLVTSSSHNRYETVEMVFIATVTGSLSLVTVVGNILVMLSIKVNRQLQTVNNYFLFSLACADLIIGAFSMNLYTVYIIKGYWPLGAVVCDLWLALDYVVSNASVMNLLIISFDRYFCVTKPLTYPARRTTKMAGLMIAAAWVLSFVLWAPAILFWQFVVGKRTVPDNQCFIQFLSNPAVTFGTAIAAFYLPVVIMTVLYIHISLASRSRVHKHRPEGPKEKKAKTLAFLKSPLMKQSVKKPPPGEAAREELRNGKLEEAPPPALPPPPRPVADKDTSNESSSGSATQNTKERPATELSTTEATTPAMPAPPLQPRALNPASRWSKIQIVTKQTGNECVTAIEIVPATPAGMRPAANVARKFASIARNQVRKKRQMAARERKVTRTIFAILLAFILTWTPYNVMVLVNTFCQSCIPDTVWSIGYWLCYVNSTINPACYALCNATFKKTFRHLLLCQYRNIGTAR

[11] = inhibitors of Chlamydomonas gravitaxis, primary screen, whole organism, Chlamydomonas reinhardtii, WT vs cilia-less mutant, absorbance, 96-well (AID 463189;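 active = inhibition at or above 50% relative to wild type and mutant plate controls; inactive = inhibition below 50%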;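 also: 0% = wild type cc124 cells in DMSO and 100% = ciliumless bld1 mutant cells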); conditions: OD600 absorbance, 2 days, at 10 µM, stronger effect = higher value
[12] = inhibitors of mutant huntingtin aggregation, primary screen, imaging, exon1htt(103Q)mCFP cells, high-content imaging (AID 483;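 active = visual image review flags a hit and inhibition of aggregation exceeds 20%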;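 also: compound exposure lasted 3 days before fixation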;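 as to nuclei count: percent of the per-plate median nuclei count of sample wells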); conditions: exon1htt(103Q)mCFP cell line, aggregate imaging, at 2 µM; inhibition of aggregation: stronger effect = higher value; nuclei count: measured here: cell count, toxicity
[13] = measured here: cell density z-score
[14] = measured here: nuclear c-Myc green intensity z-score
[15] = measured here: nuclear pErk red intensity z-score, stronger effect = higher value

| Compound | inhibition [1] | nuclei count [1] [%] | z-score [2, 13] | z-score [2, 14] | z-score [2, 15] | inhibition [3] | fluorescence slope [4] | NADPH fluorescence slope [5] | inhibition [6] | inhibition [7] | slope [8] | outcome [9] | fluorescence slope [10] | inhibition [11] | inhibition of aggregation [12] | nuclei count [12] [%] |
| --- | --- | --- | --- | --- | --- | --- | --- | --- | --- | --- | --- | --- | --- | --- | --- | --- |
| COc1ccc(CCN(C)CCCC(C#N)(c2ccc(OC)c(OC)c2)C(C)C)cc1OC (stereo not given) | -110% (inactive) | 114 | -0.13 | -0.251 | -0.441 | 12.4% (inactive) | -0.461 (inactive) | -2.2e-05 (inactive) | 2.16% (inactive) | 27% (inactive) |  |  |  |  |  |  |
| O=C(C1CCN(S(=O)(=O)c2cnc[nH]2)CC1)N1CCN(c2ncccn2)CC1 |  |  |  |  |  |  | -0.353 (inactive) | -7e-05 (inactive) | -35.5% (inactive) | 88.9% (active) | 0.00534 (inactive) | inactive |  |  |  |  |
| CCCN1Cc2cccc(C(=O)NCc3cccs3)c2C1=O |  |  |  |  |  |  | -0.393 (inactive) | -4e-05 (inactive) | 3.53% (inactive) | 2.96% (inactive) | 0.00508 (inactive) | inactive |  |  |  |  |
| CC(C)c1nc2sc3c(c2c(=O)o1)CCCC3 | -11.8% (inactive) | 143 | -0.957 | 1.42 | 1.08 | 13.2% (inactive) | -0.376 (inactive) | -6.4e-05 (inactive) |  |  |  | inactive | 0.00562 (inactive) | 22.9% (inactive) |  |  |
| O=C(CSc1nc2c(sc3ccccc32)c(=O)n1Cc1ccco1)NCC1CCCO1 (stereo not given) |  |  |  |  |  |  | -0.58 (inactive) | -4.5e-05 (inactive) | 19.7% (inactive) | 20.3% (inactive) |  |  | 0.00708 (inactive) |  |  |  |
| COc1ccc(-n2c(C)c(C(C)=O)c3cc(O)ccc32)cc1 | 4.2% (inactive) | 135 | -0.551 | -0.198 | 0.861 | 9.39% (inactive) | -0.4 (inactive) | -4.1e-05 (inactive) |  |  |  | inactive | 0.00708 (inactive) | 30.2% (inactive) |  |  |
| CN1[C@@H]2CC(OC(=O)[C@H](CO)c3ccccc3)C[C@H]1[C@@H]1O[C@@H]12 (stereo not given in full) | -56.4% (inactive) | 129 | 0.18 | -0.245 | -0.715 | 15.3% (inactive) | -0.461 (inactive) | -3e-05 (inactive) | 2.34% (inactive) | 25.9% (inactive) | 0.00551 (inactive) |  |  |  |  |  |
| COc1ccc(OC)c(C2=NOC(C(=O)Nc3c(C)n(C)n(-c4ccccc4)c3=O)C2)c1 (stereo not given) |  |  |  |  |  |  | -0.546 (inactive) | -2.8e-05 (inactive) | -3.88% (inactive) | 17.6% (inactive) | 0.0073 (inactive) |  |  |  |  |  |
| Oc1oc(-c2ccccc2)nc1C=NCc1ccncc1 | 5.8% (inactive) | 104 | 0.0106 | -0.425 | 0.0699 | 13.2% (inactive) | -0.353 (inactive) | 7.6e-07 (inactive) |  |  |  | inactive | 0.00715 (inactive) | -10.3% (inactive) |  |  |
| CC(C)(C)C1CCc2onc(C(=O)Nc3cnn(Cc4ccc(F)cc4)c3)c2C1 (stereo not given) |  |  |  |  |  |  | -0.58 (inactive) | 1.6e-05 (inactive) | 12% (inactive) | 19.7% (inactive) |  |  | 0.00687 (inactive) |  |  |  |
| COc1cc(C)nc(Oc2ccc(=O)[nH]n2)n1 | -34.6% (inactive) | 147 | -0.3 | 1.04 | -1.72 | 5.57% (inactive) | -0.296 (inactive) | -4e-05 (inactive) |  |  |  | inactive | 0.00779 (inactive) | 34.1% (inactive) |  |  |
| O=C(CN(Cc1ccco1)C(=O)CNS(=O)(=O)c1ccc(Cl)cc1)NCc1ccc(F)cc1 | -185% (inactive) | 159 |  |  |  |  | -0.567 (inactive) | -6.4e-06 (inactive) | 22.1% (inactive) | 27.5% (inactive) |  |  | 0.00551 (inactive) |  | -10.4% (inactive) | 97.5 |
| CC(C)CCNC(=O)NC(=O)CSc1nnc(COc2ccccc2Cl)o1 | -53.1% (inactive) | 126 |  |  |  |  | -0.513 (inactive) | -7.7e-06 (inactive) | 9.99% (inactive) | 21% (inactive) |  |  | 0.00525 (inactive) |  | 13.9% (inactive) | 98.5 |
| CCCNCC(O)COc1ccccc1C(=O)CCc1ccccc1 (stereo not given) | -137% (inactive) | 129 | -0.576 | 0.234 | 0.603 | -4.44% (inactive) | -0.521 (inactive) | -4.9e-05 (inactive) | 9.47% (inactive) | 42.6% (inactive) | 0.00393 (inactive) |  |  |  |  |  |
| C1CCC2=NCCCN2CC1 | -40.2% (inactive) | 99.2 |  |  |  |  | -0.37 (inactive) | 4.2e-05 (inactive) | 10.9% (inactive) | 20.9% (inactive) | 0.00592 (inactive) |  |  |  | 7.9% (inactive) | 102 |
| Cc1ccccc1-c1nc(CS(=O)(=O)CC(=O)N(C)C2CCCCC2)c(C)o1 |  |  |  |  |  |  | -0.49 (inactive) | -3.4e-05 (inactive) | -5.9% (inactive) | -32.7% (inactive) | 0.00717 (inactive) |  |  |  |  |  |
| CCOC(=O)C1CCCN(c2cc(=O)n(Cc3ccc(F)cc3)c(=O)[nH]2)C1 (stereo not given) |  |  |  |  |  |  | -0.387 (inactive) | -1.6e-05 (inactive) | 11.9% (inactive) | 19.7% (inactive) |  |  | 0.0077 (inactive) |  |  |  |
| COc1ccc(CNC(=O)COC(=O)c2n[nH]c3ccccc23)cc1OC | -287% (inactive) | 171 |  |  |  |  | -0.382 (inactive) | 1.4e-05 (inactive) | 6.09% (inactive) | -3.54% (inactive) | 0.00438 (inactive) |  |  |  | -22.1% (inactive) | 108 |
| CC(=O)N1CCc2cc(S(=O)(=O)NCCC(=O)NC3CCCc4ccccc43)ccc21 (stereo not given) |  |  |  |  |  |  | -0.388 (inactive) | -4e-05 (inactive) | -3.18% (inactive) | -2.7% (inactive) | 0.00543 (inactive) | inactive |  |  |  |  |

From PubChem BioAssay
